Reference: PubChem BioAssay
Results with a measured potency or affinity are listed apart. Inconclusive results are not listed. Values without a mark were called inactive.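 How the source made its calls, unless noted: active means fitted half-maximal concentration for viability loss no higher than twice the top valid dose, in every repeat run; inconclusive means repeat runs disagree, flat partial loss, or poor curve fit; inactive means the rest.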

Assay: cytotoxicity in PAX8-dependent RMG-1 cells, dose response, cell-based, cherry-pick (AID 687029;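 active means signal drop whose fitted half-maximal concentration is at most twice the top valid dose, in every test run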;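 further: cells exposed to compound for 96 hours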)
Conditions: RMG-1 viability, CellTiterGlo ATP luminescence, 96 h; series mostly up to 35 µM; activity change, negative = inhibition: at the top concentration

In order of falling “activity change, negative = inhibition” value:
1. O=C(Nc1cccc(Br)c1)c1ccc2c(c1)SC1=NS(=O)(=O)CCN12  50.9%
2. COc1ccc(C(=O)N/N=C/c2ccc(OC)c(CN3CCN(c4ccc(F)cc4)CC3)c2)cc1  50%
3. O=C(N/N=C/c1ccc(Cl)c([N+](=O)[O-])c1)c1cc(-c2ccc3c4c(cccc24)CC3)n[nH]1  46.5%
4. COc1cc(Cl)c(NC2=CC(=O)C(=O)c3ccccc32)c(OC)c1  41.4%
5. CCc1ccc2[nH]c3nc(N/N=C/c4ccc(O)cc4O)nnc3c2c1  38.1%
6. COc1ccccc1N1CCN(Cc2cc(Br)c(O)c3ncccc23)CC1  36.6%
7. O=C(N/N=C/c1ccc(O)cc1)c1[nH]c2ccc(Br)cc2c1-c1ccccc1  36.3%
8. O=C(Nc1ccc([N+](=O)[O-])cn1)c1cc(-c2cccc(Br)c2)nc2ccccc12  34.5%
9. CCN(CC)CC(C)(C)C(=O)/C=C/c1ccc(/C=C/C(=O)C(C)(C)CN(CC)CC)cc1  33.2%
10. O=C1c2c(O)ccc(O)c2C(=O)c2c(NCCNCCO)ccc(NCCNCCO)c21  30.9%
11. O=C(CCc1ccc(S(=O)(=O)NCc2ccccc2)cc1)NCc1ccco1  30%
12. C=CC(=O)N1C/C(=C/c2ccc(Cl)cc2)C(=O)/C(=C\c2ccc(Cl)cc2)C1  29.7%
13. CN(C)N=Nc1nc[nH]c1C(N)=O  27.5%
14. Cc1cccc(NCc2ccc(O)c3ncccc23)c1C  26.9%
15. Cc1ccc2c(c1C)-c1c(ccc(C)c1C)C(=O)C2=O  25.5%
16. CCCCNC(=O)C(Sc1ccccc1)c1ccccc1 (stereo not given)  24.8%
17. CCOC(=O)Nc1ccc2c(c1)N(C(=O)CCCl)c1ccccc1[S@]2=O  24.1%
18. C=C1C2(C(=O)Nc3ccc(SC(F)F)cc3)CCC(C2)C1(C)C (stereo not given)  23.6%
19. O=C(c1nnsc1S(=O)(=O)c1ccc(Cl)cc1)N1CCOCC1  23.5%
20. C[C@H](CO)N1C[C@H](C)[C@H](CN(C)S(=O)(=O)c2cccc(F)c2)OCc2ccccc2-c2c(n(C)c3ccccc23)C1=O  22.8%
21. O=C(Nc1cccc(F)c1)N1CCCCN2[C@@H](CO)[C@H](c3ccc(C#Cc4ccccc4)cc3)[C@@H]2C1  22.1%
22. CN(C)CCOc1ccc2c(c1)C(=O)C(=Cc1ncc([N+](=O)[O-])n1C)C2  20.9%
23. Nc1ncnc2c(C3OC(CO)C(O)C3O)scc12 (stereo not given)  20.6%
24. CCC(=O)Oc1ccc2c(C)cc(=O)oc2c1C(=O)c1ccccc1  19.3%
25. COc1ccc(S(=O)(=O)Nc2ccc3c(c2)C(=O)N([C@H](C)CO)C[C@H](C)[C@@H](CN(C)S(=O)(=O)c2ccc(C)cc2)OCCCC[C@H](C)O3)cc1  19.1%
26. COc1ccc(-c2cc(-c3ccccc3)c(C#N)c(S(C)(=O)=O)n2)cc1  18.1%
27. C=C1C(=O)[C@]23C[C@H]1CC[C@H]2[C@]1(C)[C@@H](OC(C)=O)CC[C@@](C)(C(=O)OC)[C@H]1C[C@@H]3OC(C)=O  17.5%
28. O=C(NC1CCCCC1)C(c1cccs1)N(C(=O)Cc1c[nH]c2ccccc12)c1ccc(F)cc1 (stereo not given)  16.9%
29. Cc1noc(/C=C/c2ccco2)c1S(=O)(=O)N1CCC(C(=O)NC(C)c2ccccc2)CC1 (stereo not given)  15.6%
30. COC(=O)[C@@]12C[C@@H](CC(=O)N3CCN(C(=O)c4ccco4)CC3)C(=O)N(Cc3ccco3)C1=CCC(C)(C)C2  14.7%
31. COc1cccc(/C=N/NC(=O)c2ccc(N3CCCC3=O)cc2)c1  14.4%
32. O=C(Nc1cccc(Cl)c1)Nc1csc([N+](=O)[O-])c1  14.2%
33. CCCN(CCC)Cc1c(C(=O)N/N=C/C(C)=C\c2ccco2)nnn1-c1nonc1N  13.6%
34. Cc1ccc(S(=O)(=O)N2CCCCC2)cc1NC(=O)Cc1c[nH]c2ccccc12  12.4%
35. O=C(Nc1ccc(F)cc1)c1nc(S(=O)(=O)Cc2ccccc2)ncc1Cl  9.93%
36. C=C1C(=O)O[C@@H]2[C@H]1CC[C@H](C)[C@]1(O)CCC(=O)[C@@]21C  7.91%
37. Cc1cccc(NC(=O)CC23CC4CC(C2)CC(n2nnc(C)n2)(C4)C3)c1  7.63%
38. Cc1ccc(S(=O)(=O)CCC(=O)c2ccc(O)cc2O)cc1  5.25%
39. CCN(CC(=O)Nc1c(F)cccc1F)C(=O)c1cc(S(=O)(=O)N(CC)CC)ccc1N1CCCCC1  -2.11%

For `CC(C)OCCCNC(=O)c1cccc(NC(=O)c2ccccc2)c1`, the “activity change, negative = inhibition” value was 31.1% [at 16 µM].

Assay: cytotoxicity in IOSE-T80 ovarian epithelial cells, dose response, selectivity assay for PAX8 inhibitor project, cell-based, cherry-pick (AID 687032);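 further: cells exposed to compound for 96 h before reading; 0% = neutral control wells and -100% = 2 µM mitoxantrone kill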
Conditions: CellTiterGlo ATP luminescence, 96 h; series mostly up to 35 µM; activity change, negative = viability loss: at the top concentration

In order of rising “activity change, negative = viability loss” value:
1. CCN(CC(=O)Nc1c(F)cccc1F)C(=O)c1cc(S(=O)(=O)N(CC)CC)ccc1N1CCCCC1  -10.2%
2. O=C(Nc1cccc(Cl)c1)Nc1csc([N+](=O)[O-])c1  -2.51%
3. Cc1cccc(NC(=O)CC23CC4CC(C2)CC(n2nnc(C)n2)(C4)C3)c1  -2.11%
4. COc1cccc(/C=N/NC(=O)c2ccc(N3CCCC3=O)cc2)c1  0.174%
5. COC(=O)[C@@]12C[C@@H](CC(=O)N3CCN(C(=O)c4ccco4)CC3)C(=O)N(Cc3ccco3)C1=CCC(C)(C)C2  1.11%
6. CCCN(CCC)Cc1c(C(=O)N/N=C/C(C)=C\c2ccco2)nnn1-c1nonc1N  1.56%
7. Cc1noc(/C=C/c2ccco2)c1S(=O)(=O)N1CCC(C(=O)NC(C)c2ccccc2)CC1 (stereo not given)  2.75%
8. CN(C)CCOc1ccc2c(c1)C(=O)C(=Cc1ncc([N+](=O)[O-])n1C)C2  3.04%
9. CCCCNC(=O)C(Sc1ccccc1)c1ccccc1 (stereo not given)  3.21%
10. CCOC(=O)Nc1ccc2c(c1)N(C(=O)CCCl)c1ccccc1[S@]2=O  3.41%
11. C=C1C(=O)[C@]23C[C@H]1CC[C@H]2[C@]1(C)[C@@H](OC(C)=O)CC[C@@](C)(C(=O)OC)[C@H]1C[C@@H]3OC(C)=O  4.24%
12. O=C(Nc1ccc(F)cc1)c1nc(S(=O)(=O)Cc2ccccc2)ncc1Cl  5.74%
13. O=C(NC1CCCCC1)C(c1cccs1)N(C(=O)Cc1c[nH]c2ccccc12)c1ccc(F)cc1 (stereo not given)  5.84%
14. CN(C)N=Nc1nc[nH]c1C(N)=O  5.96%
15. Cc1ccc2c(c1C)-c1c(ccc(C)c1C)C(=O)C2=O  6.31%
16. Nc1ncnc2c(C3OC(CO)C(O)C3O)scc12 (stereo not given)  6.34%
17. C=C1C2(C(=O)Nc3ccc(SC(F)F)cc3)CCC(C2)C1(C)C (stereo not given)  7.53%
18. CC(C)OCCCNC(=O)c1cccc(NC(=O)c2ccccc2)c1  7.73%
19. Cc1cccc(NCc2ccc(O)c3ncccc23)c1C  8%
20. Cc1ccc(S(=O)(=O)CCC(=O)c2ccc(O)cc2O)cc1  8.26%
21. O=C(CCc1ccc(S(=O)(=O)NCc2ccccc2)cc1)NCc1ccco1  8.73%
22. C[C@H](CO)N1C[C@H](C)[C@H](CN(C)S(=O)(=O)c2cccc(F)c2)OCc2ccccc2-c2c(n(C)c3ccccc23)C1=O  8.99%
23. C=C1C(=O)O[C@@H]2[C@H]1CC[C@H](C)[C@]1(O)CCC(=O)[C@@]21C  9.59%
24. CCC(=O)Oc1ccc2c(C)cc(=O)oc2c1C(=O)c1ccccc1  9.81%
25. O=C(c1nnsc1S(=O)(=O)c1ccc(Cl)cc1)N1CCOCC1  9.9%
26. COc1ccc(-c2cc(-c3ccccc3)c(C#N)c(S(C)(=O)=O)n2)cc1  9.92%
27. COc1ccc(S(=O)(=O)Nc2ccc3c(c2)C(=O)N([C@H](C)CO)C[C@H](C)[C@@H](CN(C)S(=O)(=O)c2ccc(C)cc2)OCCCC[C@H](C)O3)cc1  10.6%
28. O=C1c2c(O)ccc(O)c2C(=O)c2c(NCCNCCO)ccc(NCCNCCO)c21  10.7%
29. Cc1ccc(S(=O)(=O)N2CCCCC2)cc1NC(=O)Cc1c[nH]c2ccccc12  11.5%
30. O=C(N/N=C/c1ccc(Cl)c([N+](=O)[O-])c1)c1cc(-c2ccc3c4c(cccc24)CC3)n[nH]1  11.8%
31. COc1ccc(C(=O)N/N=C/c2ccc(OC)c(CN3CCN(c4ccc(F)cc4)CC3)c2)cc1  12.1%
32. O=C(Nc1cccc(F)c1)N1CCCCN2[C@@H](CO)[C@H](c3ccc(C#Cc4ccccc4)cc3)[C@@H]2C1  12.2%
33. O=C(Nc1ccc([N+](=O)[O-])cn1)c1cc(-c2cccc(Br)c2)nc2ccccc12  12.6%
34. C=CC(=O)N1C/C(=C/c2ccc(Cl)cc2)C(=O)/C(=C\c2ccc(Cl)cc2)C1  12.8%
35. CCc1ccc2[nH]c3nc(N/N=C/c4ccc(O)cc4O)nnc3c2c1  13.3%
36. COc1ccccc1N1CCN(Cc2cc(Br)c(O)c3ncccc23)CC1  14.2%
37. O=C(N/N=C/c1ccc(O)cc1)c1[nH]c2ccc(Br)cc2c1-c1ccccc1  15.9%
38. COc1cc(Cl)c(NC2=CC(=O)C(=O)c3ccccc32)c(OC)c1  17.2%
39. CCN(CC)CC(C)(C)C(=O)/C=C/c1ccc(/C=C/C(=O)C(C)(C)CN(CC)CC)cc1  19.1%
40. O=C(Nc1cccc(Br)c1)c1ccc2c(c1)SC1=NS(=O)(=O)CCN12  21.6%
